Assay [1] concerns the target Cytochrome P450 2D6 (Homo sapiens) (UniProt P10635). Kind of assay: Cytochrome P450 Family 2 Subfamily D Member 6 (CYP2D6) small molecule antagonists: luciferase reporter qHTS assay (AID 1671196). Further: nearly all actives have a fitted effect of over 50% in size. On activity change, negative = inhibition: series mostly up to about 120 µM. Put shortly: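 P450-Glo format: CYP2D6 converts a proluciferin substrate to luciferin in an NADPH-driven reaction lasting 1 h at room temperature. Light output, proportional to CYP2D6 activity, reflects interference by test chemicals.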

The target in assay [2] is Cytochrome P450 2C19 (Homo sapiens) (UniProt P33261). Nature of the assay: Cytochrome P450 Family 2 Subfamily C Member 19 (CYP2C19) small molecule antagonists: luciferase reporter qHTS assay (AID 1671197). Further: nearly all actives have a fitted effect of over 65% in size. On activity change, negative = inhibition: series mostly up to about 120 µM. The gist of the method:
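Inhibition of CYP2C19 was scored from loss of luminescence in a P450-Glo proluciferin substrate assay, NADPH-started and run 1 h at 37C, with ketoconazole as positive control.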
On the technique in general: In a reporter assay the amount or activity of a reporter protein is the signal.

Assay [3] deals with Cytochrome P450 2C9 (Homo sapiens) (UniProt P11712). Nature of the assay: Cytochrome P450 Family 2 Subfamily C Member 9 (CYP2C9) small molecule antagonists: luciferase reporter qHTS assay (AID 1671198). Further: nearly all actives have a fitted effect of over 50% in size. On activity change, negative = inhibition: series mostly up to about 120 µM. Put shortly:
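P450-Glo proluciferin substrate with CYP2C9 enzyme; 10 min RT preincubation, then NADPH regeneration 1 h at 37C; luciferin detection reagent 20 min RT, luminescence in relative luminescence units.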

Assay [4] has as its target Cytochrome P450 3A4 (Homo sapiens) (UniProt P08684). Nature of the assay: Cytochrome P450 Family 3 Subfamily A Member 4 (CYP3A4) small molecule antagonists: luciferase reporter qHTS assay (AID 1671201). Further: nearly all actives have a fitted effect of over 50% in size. On activity change, negative = inhibition: series mostly up to about 120 µM. Put shortly:
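Luminescent readout (RLU) proportional to CYP3A4 activity, from luciferin generated off a proluciferin substrate. Enzyme–substrate mix plus compound 10 min at room temp, NADPH regeneration 1 h, detection reagent 20 min.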

Assay [5] has as its target Voltage-gated inwardly rectifying potassium channel KCNH2 (Homo sapiens) (UniProt Q12809). Kind of assay: Human Ether-a-go-go-Related Gene (hERG) channel small molecule antagonists: fluorescence cell-based qHTS assay (AID 1671200). Further: nearly all actives have a fitted effect of over 50% in size.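 On activity change, negative = inhibition: hERG-expressing U2OS cells given a thallium stimulus after FluxOR II dye loading; series mostly up to about 77 µM.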 The gist of the method: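 Read-out: thallium influx as a surrogate for potassium, tracked as fluorescence (480 nm ex/540 nm em) every second for 2 min after Stimulus Buffer addition in dye-loaded hERG-U2OS cells.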
Background: The hERG channel carries a current that helps repolarise heart muscle cells.

Assay [6] has as its target Cytochrome P450 1A2 (Homo sapiens) (UniProt P05177). Nature of the assay: Cytochrome P450 Family 1 Subfamily A Member 2 (CYP1A2) small molecule antagonists: luciferase reporter qHTS assay (AID 1671199). Further: nearly all actives have a fitted effect of over 50% in size. On activity change, negative = inhibition: series mostly up to about 120 µM. Put shortly: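 Inhibition of CYP1A2 conversion of proluciferin to luciferin, detected by luminescence. Reaction run 1 h at room temperature with NADPH regeneration after brief compound preincubation.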

Inconclusive results are not listed. A number with no mark means an inactive call. Calls of active or inactive are those of the source. The call rests on the fitted dose curve; in most records, active means well fitted curve in the direction sought with a large enough effect in the repeat runs; inconclusive means weak or mixed curves; inactive means no such curve, though single readings can be large; an effect the other way counts as inactive or inconclusive.
On the % scale 0 is the no-effect control and ±100 the full control effect; potency means the concentration at half of the fitted maximal effect.

Chain of Cytochrome P450 2C19 (Homo sapiens) (P33261 whole entry, looked up): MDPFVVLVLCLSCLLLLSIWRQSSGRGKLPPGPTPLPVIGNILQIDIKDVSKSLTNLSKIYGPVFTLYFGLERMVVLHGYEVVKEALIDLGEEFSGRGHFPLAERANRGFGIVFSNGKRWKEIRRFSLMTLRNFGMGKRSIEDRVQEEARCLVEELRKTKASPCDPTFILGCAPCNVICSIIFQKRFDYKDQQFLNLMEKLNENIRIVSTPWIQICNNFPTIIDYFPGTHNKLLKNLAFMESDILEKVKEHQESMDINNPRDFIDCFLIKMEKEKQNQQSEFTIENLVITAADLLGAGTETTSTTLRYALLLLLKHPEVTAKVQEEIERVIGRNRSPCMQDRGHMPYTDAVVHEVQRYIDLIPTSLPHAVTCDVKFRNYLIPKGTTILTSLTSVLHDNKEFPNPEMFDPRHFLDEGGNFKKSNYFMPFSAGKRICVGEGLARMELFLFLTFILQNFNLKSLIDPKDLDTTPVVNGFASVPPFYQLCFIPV
Chain of Cytochrome P450 2C9 (Homo sapiens) (P11712 whole entry, looked up): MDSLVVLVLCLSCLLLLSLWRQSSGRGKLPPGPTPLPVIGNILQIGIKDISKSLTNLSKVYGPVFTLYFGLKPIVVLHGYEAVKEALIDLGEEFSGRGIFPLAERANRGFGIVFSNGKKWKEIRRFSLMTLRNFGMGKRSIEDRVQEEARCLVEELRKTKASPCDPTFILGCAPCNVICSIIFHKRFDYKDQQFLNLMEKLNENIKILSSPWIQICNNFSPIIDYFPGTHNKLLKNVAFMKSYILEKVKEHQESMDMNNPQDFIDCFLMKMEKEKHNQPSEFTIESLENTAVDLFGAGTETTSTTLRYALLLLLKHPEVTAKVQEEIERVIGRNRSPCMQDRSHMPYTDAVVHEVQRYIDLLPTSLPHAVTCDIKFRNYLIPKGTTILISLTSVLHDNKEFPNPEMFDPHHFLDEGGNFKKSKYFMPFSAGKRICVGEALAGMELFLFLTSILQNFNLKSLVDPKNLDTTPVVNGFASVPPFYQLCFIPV
Chain of Cytochrome P450 1A2 (Homo sapiens) (P05177 whole entry, looked up): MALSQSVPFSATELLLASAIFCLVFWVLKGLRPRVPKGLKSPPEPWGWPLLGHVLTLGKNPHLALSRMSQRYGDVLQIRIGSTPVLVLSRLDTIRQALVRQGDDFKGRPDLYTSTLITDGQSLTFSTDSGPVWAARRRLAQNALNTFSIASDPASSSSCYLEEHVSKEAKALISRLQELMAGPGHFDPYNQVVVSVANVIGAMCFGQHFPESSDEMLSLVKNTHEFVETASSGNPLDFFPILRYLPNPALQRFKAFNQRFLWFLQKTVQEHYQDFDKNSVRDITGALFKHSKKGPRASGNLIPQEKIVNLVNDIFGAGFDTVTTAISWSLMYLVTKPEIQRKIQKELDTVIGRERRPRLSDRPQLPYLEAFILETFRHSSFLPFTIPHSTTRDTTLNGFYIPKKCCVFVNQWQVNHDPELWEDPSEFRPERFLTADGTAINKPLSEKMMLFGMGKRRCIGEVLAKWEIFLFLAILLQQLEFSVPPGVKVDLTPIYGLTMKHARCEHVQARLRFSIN
Chain of Cytochrome P450 2D6 (Homo sapiens) (P10635 whole entry, looked up): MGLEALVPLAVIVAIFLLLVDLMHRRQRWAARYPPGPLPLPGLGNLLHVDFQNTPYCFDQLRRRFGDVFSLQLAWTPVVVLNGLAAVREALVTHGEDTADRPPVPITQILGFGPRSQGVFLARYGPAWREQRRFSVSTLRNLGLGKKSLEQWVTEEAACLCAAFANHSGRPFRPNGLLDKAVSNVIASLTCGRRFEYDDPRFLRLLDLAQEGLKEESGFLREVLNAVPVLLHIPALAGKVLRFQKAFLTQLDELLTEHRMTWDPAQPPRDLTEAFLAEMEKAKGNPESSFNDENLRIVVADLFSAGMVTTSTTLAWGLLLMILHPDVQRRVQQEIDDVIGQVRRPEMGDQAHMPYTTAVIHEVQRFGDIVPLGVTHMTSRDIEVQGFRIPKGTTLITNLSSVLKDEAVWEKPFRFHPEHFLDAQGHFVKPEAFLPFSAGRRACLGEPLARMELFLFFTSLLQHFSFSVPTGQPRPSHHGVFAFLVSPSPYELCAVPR
Chain of Voltage-gated inwardly rectifying potassium channel KCNH2 (Homo sapiens) (Q12809 whole entry, looked up): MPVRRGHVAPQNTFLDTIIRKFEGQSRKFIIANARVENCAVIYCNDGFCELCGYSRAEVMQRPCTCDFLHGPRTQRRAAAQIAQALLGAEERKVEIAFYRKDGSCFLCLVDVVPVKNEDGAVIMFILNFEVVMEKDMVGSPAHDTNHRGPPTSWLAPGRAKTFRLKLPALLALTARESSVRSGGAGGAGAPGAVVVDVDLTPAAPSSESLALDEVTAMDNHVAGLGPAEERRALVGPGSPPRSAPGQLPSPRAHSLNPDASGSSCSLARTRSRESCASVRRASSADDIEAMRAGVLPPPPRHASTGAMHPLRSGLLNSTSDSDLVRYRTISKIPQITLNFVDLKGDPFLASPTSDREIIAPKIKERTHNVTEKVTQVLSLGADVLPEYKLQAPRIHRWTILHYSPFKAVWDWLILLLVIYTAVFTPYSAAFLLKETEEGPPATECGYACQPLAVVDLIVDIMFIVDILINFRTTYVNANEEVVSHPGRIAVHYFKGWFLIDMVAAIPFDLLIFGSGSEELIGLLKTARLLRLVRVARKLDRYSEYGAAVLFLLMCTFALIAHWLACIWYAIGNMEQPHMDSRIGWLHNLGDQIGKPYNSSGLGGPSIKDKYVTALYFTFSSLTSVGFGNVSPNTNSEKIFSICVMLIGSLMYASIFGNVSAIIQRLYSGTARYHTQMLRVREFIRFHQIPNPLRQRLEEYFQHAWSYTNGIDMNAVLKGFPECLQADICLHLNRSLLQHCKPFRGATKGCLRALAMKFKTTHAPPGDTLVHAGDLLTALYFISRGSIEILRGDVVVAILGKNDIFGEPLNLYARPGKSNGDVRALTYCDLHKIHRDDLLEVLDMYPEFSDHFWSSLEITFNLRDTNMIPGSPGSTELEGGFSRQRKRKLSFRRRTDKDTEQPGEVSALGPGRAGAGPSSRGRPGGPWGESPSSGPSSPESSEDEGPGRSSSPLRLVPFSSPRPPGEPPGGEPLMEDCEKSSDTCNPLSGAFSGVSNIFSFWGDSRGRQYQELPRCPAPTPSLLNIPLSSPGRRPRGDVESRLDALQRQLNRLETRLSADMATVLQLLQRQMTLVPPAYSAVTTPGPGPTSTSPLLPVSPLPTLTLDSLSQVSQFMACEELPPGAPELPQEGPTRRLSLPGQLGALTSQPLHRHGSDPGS
Chain of Cytochrome P450 3A4 (Homo sapiens) (P08684 whole entry, looked up): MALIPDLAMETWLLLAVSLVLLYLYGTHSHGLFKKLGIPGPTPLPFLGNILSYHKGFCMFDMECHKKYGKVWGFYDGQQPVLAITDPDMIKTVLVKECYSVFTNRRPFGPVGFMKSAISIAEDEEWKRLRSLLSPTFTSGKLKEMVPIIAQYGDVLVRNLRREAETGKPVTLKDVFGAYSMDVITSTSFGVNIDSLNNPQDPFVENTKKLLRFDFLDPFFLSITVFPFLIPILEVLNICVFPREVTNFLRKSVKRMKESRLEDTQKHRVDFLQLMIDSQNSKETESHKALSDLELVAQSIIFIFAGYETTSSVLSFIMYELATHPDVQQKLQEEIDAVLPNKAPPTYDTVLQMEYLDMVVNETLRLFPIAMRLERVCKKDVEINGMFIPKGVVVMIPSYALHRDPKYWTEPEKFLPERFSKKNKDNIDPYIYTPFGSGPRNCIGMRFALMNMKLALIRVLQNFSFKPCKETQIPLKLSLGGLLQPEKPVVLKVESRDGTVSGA

Consider `COc1ccc(Br)c(C)c1`, for which the Potency entry in assay [1], in assay [3] and in assay [4] was “inactive” in each case. The Potency in assay [2] was 36 µM (active).
As to `CCC(C)(CCC(C)C)C(=O)O` (stereo not drawn), the figures for the Potency in assay [1] and in assay [3] were 28.3 µM (active) and 35.6 µM (active), respectively. Besides, the Potency result in assay [2], in assay [5] and in assay [4] was “inactive” each time.
Consider `COc1cc2c(cc1OC)[C@@H]1CC(=O)[C@@H](CC(C)C)CN1CC2`, for which the results for the Potency in assay [1], in assay [2] and in assay [3] were 12.3 µM (active), 7.76 µM (active) and 11 µM (active), respectively. For the same compound, in assay [5], the Potency entry was “inactive”.
For `O=C1c2ccccc2C(=O)c2cc(S(=O)(=O)O)ccc21`, the values for the Potency in assay [1], in assay [2] and in assay [3] were 40.1 µM (active), 31.8 µM (active) and 12.7 µM (active), respectively. For the same compound, the Potency result in assay [5] and in assay [4] was “inactive” in each case.
For `CC(C)C(=O)OCCc1ccccc1`, the Potency entry in assay [1], in assay [2], in assay [6], in assay [5] and in assay [4] was “inactive” in each case.
Consider `CC(N)C(=O)OC(C)(C)Cc1ccc(Cl)cc1` (stereo not drawn), for which the Potency in assay [1] is 7.76 µM (active); in assay [2], 1.55 µM (active); in assay [6], 1.38 µM (active). In addition, the Potency result in assay [5] was “inactive”.
As to `CC1(C)S[C@@H]2[C@H](N=CN3CCCCCC3)C(=O)N2[C@H]1C(=O)O`, the Potency result in assay [1], in assay [2], in assay [3], in assay [5] and in assay [4] was “inactive” throughout.
In the case of `CCOCCOC(=O)/C=C/c1ccc(OC)cc1`, the Potency result in assay [1], in assay [5] and in assay [4] was “inactive” each time. Moreover, the figures for the Potency in assay [2] and in assay [6] were 34.7 µM (active) and 7.76 µM (active), respectively.
For `CCOC(=O)[C@H](CCc1ccccc1)N[C@@H](C)C(=O)N1C(=O)N(C)C[C@H]1C(=O)O`, the Potency entry in assay [1], in assay [2], in assay [6] and in assay [4] was “inactive” throughout.
Take `Cc1cccc(C)c1OCC(C)N` (stereo not drawn): the Potency was 13.8 µM (active) in assay [1] and 1.62 µM (active) in assay [6]. In addition, the Potency entry in assay [2] and in assay [4] was “inactive” each time.
As to `O=C(OCC(COC(=O)c1cccnc1)(COC(=O)c1cccnc1)COC(=O)c1cccnc1)c1cccnc1`, the Potency result in assay [1], in assay [2] and in assay [5] was “inactive” in each case.
As to `CC(CO)c1ccccc1` (stereo not drawn), the Potency result in assay [1], in assay [2], in assay [6], in assay [5] and in assay [4] was “inactive” each time.
On to `CC(CN)CC(C)(C)CCN` (stereo not drawn), for which the Potency in assay [1] is 11.5 µM (active); in assay [2] it was 36.5 µM (active); in assay [4] it was 5.16 µM (active). Moreover, the Potency result in assay [5] was “inactive”.
`CC(CC=O)CCCC(C)(C)O` (stereo not drawn): the Potency in assay [1] was 39.7 µM (active); in assay [2], 79.2 µM (active). The Potency result in assay [6] and in assay [4] was “inactive” throughout.
As for `NCCS`, the Potency result in assay [1], in assay [2], in assay [6], in assay [5] and in assay [4] was “inactive” each time.
As to `O=C1CC(c2ccc(Cl)cc2)CC(=O)N1`, the Potency entry in assay [1], in assay [2], in assay [5] and in assay [4] was “inactive” throughout.
For the compound `CCCCCCCC/C=C\CCCCCCCC(=O)OCCCC`, the activity change, negative = inhibition in assay [1] was -8.07% [at 23.6 µM]; in assay [2], -24.4% [at 23.6 µM]; in assay [5], -0.621% [at 15.8 µM]; in assay [4], -4.05% [at 23.6 µM]. For the same compound, in assay [6], the Potency entry is “inactive”.
With `CCCN1C[C@H](CSC)C[C@@H]2c3cccc4[nH]cc(c34)C[C@H]21`, the Potency is 0.155 µM (active) in assay [1] and 7.56 µM (active) in assay [5]. Further, the Potency entry in assay [3] and in assay [6] was “inactive” in each case.
With `COc1cc(NS(=O)(=O)c2ccc(N)cc2)nc(OC)n1`, the Potency entry in assay [1], in assay [2], in assay [6], in assay [5] and in assay [4] was “inactive” throughout.
In the case of `CC(C)(C)NC(N)=O`, the Potency entry in assay [1], in assay [5] and in assay [4] was “inactive” each time. Moreover, the Potency in assay [2] is 71 µM (active).
Take `CCCCCCCCOS(=O)(=O)O`: the Potency result in assay [1] and in assay [4] was “inactive” throughout. Besides, the Potency in assay [2] was 71 µM (active).
Consider `NS(=O)(=O)c1cc2c(cc1Cl)CN(C1CCCCC1)C2=O`, for which the Potency result in assay [1], in assay [2], in assay [6] and in assay [4] was “inactive” each time.
As for `C=C(C)C1CCC(C)(O)CC1` (stereo not drawn), the Potency result in assay [1], in assay [2], in assay [6], in assay [5] and in assay [4] was “inactive” in each case.
Turning to `BrCc1cccc(Oc2ccccc2)c1`, the Potency was 35.6 µM (active) in assay [1], 7.96 µM (active) in assay [2] and 39.9 µM (active) in assay [6]. In addition, the Potency result in assay [5] and in assay [4] was “inactive” each time.
Take `CC[C@H](C)C(=O)O[C@H]1C[C@H](O)C=C2C=C[C@H](C)[C@H](CC[C@@H](O)C[C@@H](O)CC(=O)O)[C@H]21`: the Potency result in assay [1], in assay [2], in assay [5] and in assay [4] was “inactive” each time.
Regarding `CC(=O)/C=C/C1C(C)=CCC(C)C1(C)C` (stereo not drawn), the Potency entry in assay [1] and in assay [5] was “inactive” throughout. Also, the Potency in assay [2] is 10 µM (active); in assay [4] it was 25.2 µM (active).

(Values after PubChem BioAssay (Tox21).)
